Source: PubChem BioAssay (NCI)
About 83,000 compounds went through this panel and 20% of them were active in at least one assay; those are over-represented in the sample as a whole.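 For each line, cells grew in 96-well plates with the test compound present at a single concentration for 48 hours.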 Unmarked numbers belong to inactive results. Calls of active or inactive are those of the source. Rule for the calls: active = growth percent below 10; inactive = the rest.

Tests used:
Assay in all cases: NCI-60 one-dose screen, 48 h (100 = growth as untreated, 0 = no growth, -100 = all killed)
Conditions in all cases: 10 µM unless noted
NCI-H23 lung = tested on: NCI-H23 lung
NCI-H226 lung = tested on: NCI-H226 lung
NCI-H322M lung = tested on: NCI-H322M lung
HOP-62 NSCLC = tested on: HOP-62 NSCLC
NCI-H460 lung = tested on: NCI-H460 lung
HOP-92 NSCLC = tested on: HOP-92 NSCLC
NCI-H522 lung = tested on: NCI-H522 lung
A549/ATCC NSCLC = tested on: A549/ATCC NSCLC
786-0 renal = tested on: 786-0 renal
COLO 205 colon = tested on: COLO 205 colon

| SMILES | growth (NCI-H23 lung) | growth (NCI-H226 lung) | growth (NCI-H322M lung) | growth (HOP-62 NSCLC) | growth (NCI-H460 lung) | growth (HOP-92 NSCLC) | growth (NCI-H522 lung) | growth (A549/ATCC NSCLC) | growth (786-0 renal) | growth (COLO 205 colon) |
| --- | --- | --- | --- | --- | --- | --- | --- | --- | --- | --- |
| NC(=O)c1c(OCc2c(F)cc(Br)cc2F)nsc1NC(=O)NCCCCN1CCCC1 | 21.2% | 9.08% (active) | 15.4% | -29.7% (active) | -23.1% (active) | -1.17% (active) | -61.8% (active) | -15.6% (active) | -57.2% (active) | -78.7% (active) |
| CO[C@H]1C[C@@H]2CC[C@@H](C)[C@@](O)(O2)C(=O)C(=O)N2CCCC[C@H]2C(=O)O[C@H]([C@H](C)C[C@@H]2CC[C@@H](OCCO)[C@H](OC)C2)CC(=O)[C@H](C)/C=C(\C)[C@@H](O)[C@H](OC)C(=O)[C@H](C)C[C@H](C)\C=C/C=C/C=C/1C | 54.9% | 48.7% | 44.9% | 41.2% | 43.2% | 45.7% | 48.7% | 44.6% | 52.6% | 55.8% |
| Cc1cc(C)n(CC(=O)Nc2ccc(-c3nc4ccccc4s3)cc2)n1 | 93.8% | 100% | 99.9% | 105% | 102% | 97.7% | 103% | 94.7% | 106% | 112% |
| Cn1cnc2c(F)c(Nc3ccc(Br)cc3F)c(C(=O)NOCCO)cc21 | 22% | 56.6% | 18.9% | 32.7% | 62.6% | -4.91% (active) | 60.9% | 30.9% | 67.4% | -2.54% (active) |
| C=CC(=O)Nc1cccc(Nc2nc(Nc3ccc(N4CCN(C(C)=O)CC4)cc3OC)ncc2C(F)(F)F)c1 | 26.7% | 26.8% | -28.9% (active) | 27.6% | 9.55% (active) | -18.1% (active) | -12% (active) | 5.15% (active) | 8.43% (active) | -37.4% (active) |
| CCc1ccc(C2=C(O)C(=O)C(c3ccc(CC)cc3)=C(O)C2=O)cc1 | -17.4% (active) | -3.98% (active) | -19.6% (active) | -12.8% (active) | -19.8% (active) | -47.9% (active) | -20.7% (active) | -58.3% (active) | 0.0366% (active) | 5.7% (active) |
| C=CC(=O)N(C)[C@H]1C[C@H]2OC(C)(C1OC)n1c3ccccc3c3c4c(c5c6ccccc6n2c5c31)C(=O)NC4 (stereo not given in full) | 4.64% (active) | -60.7% (active) | 6.29% (active) | -15.4% (active) | 1.35% (active) | -21.8% (active) | -54.5% (active) | 9.49% (active) | -74.2% (active) | -75.3% (active) |
| COC(=O)CNC(=O)[C@@H](OC)[C@@H]1Cc2cc3cc(OC4CC(OC5CC(O)C(O)C(C)O5)C(O)C(C)O4)c(C)c(O)c3c(O)c2C(=O)[C@H]1OC1CC(OC2CC(OC3CC(C)(O)C(O)C(C)O3)C(O)C(C)O2)C(O)C(C)O1 (stereo not given in full) | -16.8% (active) | -10% (active) | 15.7% | 21.6% | 9.15% (active) | 9.61% (active) | -19% (active) | 7.82% (active) | -2.99% (active) | -17.6% (active) |
| Cc1cc(N2CCOCC2)nc(N(CCNc2ccnc3cc(Cl)ccc23)Cc2cccs2)n1 | 35.4% | 54.6% | 26.9% | 19.8% | 7.16% (active) | 15.6% | -21.5% (active) | 28.7% | -35.2% (active) | -69.2% (active) |
| Clc1ccc(C(Cn2ccnc2)OCc2ccsc2Cl)c(Cl)c1 (stereo not given) | 37.9% | 63% | 88.2% | 73.6% | 57.7% | 28.7% | 35.1% | 56.1% | 55.6% | 62.9% |
| CN1CCN(c2nc(C3=C(c4c[nH]c5ccccc45)C(=O)NC3=O)c3ccccc3n2)CC1 | 70.1% | 73.8% | 29.2% | 44.3% | 87.5% | 80.7% | 68% | 51.7% | 92.8% | -2.65% (active) |
| C=C1C(=O)O[C@H]2[C@H]1CC/C(C=Nc1c(N)cc(C(F)(F)F)cc1C(F)(F)F)=C\CC[C@@]1(C)O[C@@H]21 | -29% (active) | -53.1% (active) | 49.3% | 21.3% | -17.9% (active) | -39.9% (active) | -55.4% (active) | 11.9% | -66.5% (active) | -59.7% (active) |
| CC(C)n1c(NCCc2ccc(O)c(O)c2)nc2c1c(=O)n(C)c(=O)n2C | 87.2% | 90.1% | 95.1% | 103% | 100% | 83.7% | 85.2% | 92.8% | 90.4% | 103% |
| CC(=O)OC(C(=O)c1ccccc1)c1ccccc1 (stereo not given) | 111% | 98.9% | 99.8% | 103% | 101% | 58% | 90.6% | 106% | 100% | 107% |
| CC(N)C(Cc1ccc(Cl)cc1)c1ccc(Cl)cc1 (stereo not given) | 92.8% | 88.2% | 83.4% | 56% | 66% | 21.5% | -18.1% (active) | 42.1% | 57.1% | -81.2% (active) |
| CCN1CCN(c2cc(C)nc(N(CCCNc3ccnc4cc(Cl)ccc34)Cc3ccc4c(c3)OCO4)n2)CC1 | 36.8% | 50.7% | 5.48% (active) | -38.8% (active) | 7.01% (active) | -24.9% (active) | -24.5% (active) | 11.5% | -80.2% (active) | -82.6% (active) |
| N#CC(C#N)=NO | 92.7% | 94.6% | 92.1% | 85.8% | 108% | 94% | 75% | 73.4% | 99.5% | 113% |
| CC(=O)O[C@]1(C)C[C@H](O)[C@]2(O)C=CO[C@H](O[C@@H]3O[C@H](CO)[C@@H](O)[C@H](O)[C@H]3O)[C@@H]21 | 99.3% | 96.7% | 101% | 95.2% | 110% | 129% | 95.4% | 105% | 93.2% | 108% |
| COC(=O)[C@H](Cc1ccc(O)cc1)NC(=O)[C@@H](OC)[C@@H]1Cc2cc3cc(OC4CC(OC5CC(O)C(O)C(C)O5)C(O)C(C)O4)c(C)c(O)c3c(O)c2C(=O)[C@H]1OC1CC(OC2CC(OC3CC(C)(O)C(O)C(C)O3)C(O)C(C)O2)C(O)C(C)O1 (stereo not given in full) | -38.6% (active) | -17.6% (active) | 11.1% | 19.3% | 6.99% (active) | 12.2% | -19.5% (active) | 4.32% (active) | 1.98% (active) | -22.8% (active) |
| C[N+](C)(CCOC(c1ccccc1)c1ccccc1)CC(=O)OCc1ccccc1 | 101% | 91.8% | 90.6% | 97.8% | 110% | 106% | 93.8% | 102% | 105% | 103% |
| Cc1c(Cn2c(C)nc3c(C(=O)O)cc(N4CCOCC4)cc32)cccc1C(F)(F)F | 105% | 114% | 98.8% | 79% | 102% | 88.3% | 62.9% | 89.7% | 95.8% | 108% |
| COc1cc(-c2nc(C(=O)Nc3ccc(C)cc3)nn2-c2ccc(F)c(F)c2)cc(OC)c1OC | 97.1% | 102% | 96% | 86% | 106% | 114% | 48% | 96.2% | 98.6% | 95.8% |
| COc1cccc2cc(-c3nc(C4CCC(C(=O)O)CC4)n4ncnc(N)c34)[nH]c12 (stereo not given) | 7.94% (active) | 7.69% (active) | 9.76% (active) | -10% (active) | 11.1% | -14.5% (active) | -1.72% (active) | 5.25% (active) | -5.64% (active) | 1.83% (active) |
| Cn1cc(-c2ccc(F)c(C(F)(F)F)c2)nc1C1CCN(c2ncnc3[nH]ncc23)CC1 | 72.3% | 55.3% | 75.3% | 52.1% | 76.9% | 65.3% | 47.8% | 50.4% | 69.1% | 84.4% |
| CC(C)OP(=O)(CCC(=O)c1c[nH]c2ccccc12)OC(C)C | 96.8% | 94% | 103% | 88.1% | 114% | 95.5% | 86.9% | 68.7% | 109% | 103% |
| CCCCCCCC(=O)SCC/C=C/[C@@H]1CC(=O)NCc2cccc(n2)C2=N[C@@](C)(CS2)C(=O)N[C@@H](C(C)C)C(=O)N1 | 41.7% | 68.9% | 15.6% | 12.3% | 20% | 38% | -1.71% (active) | 15.4% | 54% | -41.6% (active) |
